This is a sample that favours compounds with a hit; in the whole collection about 1.5% have one here.
IDE cell inh: cellular human IDE inhibition | P14735 | HEK cells, FAbetaB cleavage, fluorescence polarization | inhibition, % at 5.59 µM | actives 0.41% (n = 320,000) | AID 434962;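 active = percent inhibition above the average of all tested compounds plus 3 SD, set per screening campaign, cut at about 16% in these data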;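 also: IDE supplied by intact live HEK cells; FP after avidin binding of uncleaved biotin substrate so inhibition keeps polarization high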
Target sequence (P14735 whole entry, looked up): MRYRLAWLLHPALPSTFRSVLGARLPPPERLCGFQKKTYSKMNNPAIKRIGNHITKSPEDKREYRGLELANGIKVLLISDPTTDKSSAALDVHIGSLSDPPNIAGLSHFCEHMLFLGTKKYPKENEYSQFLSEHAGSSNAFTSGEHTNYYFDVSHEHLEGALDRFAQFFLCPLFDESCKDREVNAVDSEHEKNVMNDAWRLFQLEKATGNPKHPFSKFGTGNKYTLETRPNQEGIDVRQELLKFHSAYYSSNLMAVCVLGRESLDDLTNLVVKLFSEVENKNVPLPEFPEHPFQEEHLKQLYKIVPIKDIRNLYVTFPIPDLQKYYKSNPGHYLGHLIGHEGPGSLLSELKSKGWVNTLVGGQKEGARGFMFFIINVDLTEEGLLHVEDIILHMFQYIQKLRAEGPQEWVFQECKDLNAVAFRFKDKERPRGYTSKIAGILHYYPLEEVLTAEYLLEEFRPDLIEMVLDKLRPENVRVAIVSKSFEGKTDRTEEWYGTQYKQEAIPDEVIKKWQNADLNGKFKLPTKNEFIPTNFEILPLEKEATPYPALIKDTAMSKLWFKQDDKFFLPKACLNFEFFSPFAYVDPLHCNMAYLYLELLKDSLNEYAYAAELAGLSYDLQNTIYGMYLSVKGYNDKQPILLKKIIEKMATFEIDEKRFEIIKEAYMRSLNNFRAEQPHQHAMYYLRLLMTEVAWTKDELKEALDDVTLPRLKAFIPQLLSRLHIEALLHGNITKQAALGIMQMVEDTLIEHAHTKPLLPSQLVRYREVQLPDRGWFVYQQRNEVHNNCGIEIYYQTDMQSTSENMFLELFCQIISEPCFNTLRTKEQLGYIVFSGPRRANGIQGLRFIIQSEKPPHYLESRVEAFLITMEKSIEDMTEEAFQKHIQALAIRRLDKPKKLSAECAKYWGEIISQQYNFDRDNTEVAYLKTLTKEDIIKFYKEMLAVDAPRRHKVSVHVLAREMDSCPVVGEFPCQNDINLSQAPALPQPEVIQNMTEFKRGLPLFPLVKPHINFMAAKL
MCL1-BIM inh: inhibitors of human MCL1 binding to BIM-BH3 peptide | AID 2057 | GST-MCL1 / FITC-Bim-BH3 fluorescence polarization | inhibition, % at 10.9 µM | actives 0.68% (n = 320,000) | Q07820;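 active = inhibition above the mean inhibition of all tested compounds plus 3 SD, set per campaign, cut at about 40% in these data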;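 also: higher means more loss of mP so more displacement of Bim peptide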
IDE cell activ: activators of human insulin-degrading enzyme in cells. HEK cells, FAbeta-B cleavage, fluorescence polarization; 0% vehicle, 100% cell-free pure enzyme wells. P14735. activation, % at 5.96 µM. actives 0.073% (n = 340,000);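 active = activation above the mean of all tested compounds plus 3 SD, set per screening campaign, cut at about 17% in these data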
BCLXL inh: blocks human Bcl-xL binding to Bim BH3 peptide | Q07817 | GST-Bcl-xL / FITC-Bim BH3 peptide fluorescence polarization | inhibition, % at 10.9 µM | actives 0.7% (n = 320,000);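 active = inhibition above the mean of all tested compounds plus 3 SD, cutoff set per campaign, cut at about 30% in these data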;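 also: inhibitors lower millipolarization by displacing the labeled peptide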
GLD-1 TGE inh: GLD-1-TGE RNA interaction inhibition (C. elegans); Q17339; purified GLD-1 + fluorescein TGE RNA, fluorescence polarization; inhibition, % at 5.96 µM; actives 0.44% (n = 320,000); AID 2280;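 active = percent inhibition above a per-plate cutoff, the plate mean of test compounds plus 3 SD, cut at about 30% in these data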
MEX-5 binding: C. elegans MEX-5 TCR-2 RNA binding activity; actives 0.38% (n = 300,000); MEX-5/FITC-TCR2 RNA binding, fluorescence polarization; active compounds read low; activity score (negative = inhibition of binding), % at 10 µM; Q9XUB2; AID 1832;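 active = inhibition past about -25% in most replicates, and total fluorescence under double the plate's negative control median, limit read from the data; inconclusive = replicates evenly split on the limit, or fluorescence at least double controls; inactive = too little inhibition in most replicates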
Of the large screens only hits and unclear results are named; the others gave an inactive call.

Cc1cccc(N2CCN(C(=O)NCc3ccc(F)cc3)CC2)c1C	none
O=C(NNC(=O)c1ccc2ccccc2c1O)c1ccccc1Cl	MEX-5 binding -55.6
COc1cc(NC(=O)C/C(C)=N/NC(=O)C(=O)NCCO)c(OC)cc1Cl	none
Cn1c(N)nc2nc(CCc3ccccc3)c(=O)[nH]c2c1=O	MCL1-BIM inh 41, BCLXL inh 40
CCC1=C/C(=C/N(C)c2ccccc2)C(=O)S1	BCLXL inh 31.1
COc1ccc2ccc(OC)c(/C=N/n3cnnc3)c2c1	none
O=C(NCc1cccc(Cl)c1)c1cnccn1	MCL1-BIM inh 46, BCLXL inh 45
CCOc1ccc(CN2CCNC(=O)C2CC(=O)NCCc2ccccn2)cc1 (stereo not given)	none
Cn1c(N=Nc2ccc(N3CCOCC3)cc2)[n+](C)c2ccccc21	MEX-5 binding -31.1 (no result: IDE cell inh, MCL1-BIM inh, BCLXL inh, GLD-1 TGE inh)
C/C=C/COc1nc2c(c(=O)n(C)c(=O)n2C)n1C	none
CCc1ccc(N=C2NC(=O)/C(=C/c3cc(OC)c(OC)c(OC)c3)S2)cc1	none
CN(C)c1ccc(CC2C(=O)Nc3ccccc32)cc1 (stereo not given)	BCLXL inh 45.8
CC(=O)N(C)c1ccc(N=Nc2c(C)[nH]n(C(N)=S)c2=O)cc1	MEX-5 binding -32.1
CCCC1c2ccc(C)n2CCN1C(=O)Nc1ccccc1Cl (stereo not given)	MCL1-BIM inh 44.6, BCLXL inh 40.8
CCc1ccc(NC(=O)C(C)Sc2nc(-c3ccco3)c(C#N)c(=O)[nH]2)cc1 (stereo not given)	none
CN(C)c1ncnc2c1NC1=C(S2)C(=NCCCC(=O)O)CC(C)(C)C1	BCLXL inh 32.3
O=C(O)c1cc([N+](=O)[O-])ccc1NCc1ccccn1	BCLXL inh 30.6 (no result: MEX-5 binding)
COCCNC(=O)C(c1ccccc1F)N(C(=O)C(=O)NC1CCCC1)C1CCCCC1 (stereo not given)	none
O=C(NCc1ccco1)Nc1ccc(OC(F)(F)F)cc1	BCLXL inh 30.3
O=C1CCC/C(=N\NC(=O)c2ccc(COc3cccc4cccnc34)cc2)C1	GLD-1 TGE inh 49.3
C=CCC1(CC=C)CCCN1C(=O)C1CCC(=O)N(CCc2ccc(OC)cc2)C1 (stereo not given)	none
Cc1ccc(-c2cc(C(=O)NC3=NCCS3)c3ccccc3n2)cc1C	BCLXL inh 90.0
Brc1ccc(C2=CC(c3cccs3)n3ncnc3N2)cc1 (stereo not given)	IDE cell inh 87.8, MCL1-BIM inh active, BCLXL inh 167.9, GLD-1 TGE inh 150.8, MEX-5 binding -51.0
O=C(O)CCCCCn1c(SCC(=O)c2ccc(O)c(O)c2)nc2ccsc2c1=O	MEX-5 binding -26.9
COc1ccc(NC(=O)/C(C#N)=C/c2ccc(Br)o2)cc1	none
N#C/C(=C/c1ccc(-c2ccc(S(N)(=O)=O)cc2)o1)C(=O)Nc1ccccc1	none
Cc1c(N=C2Nc3cccc4cccc2c34)c(=O)n(-c2ccccc2)n1C	MEX-5 binding -41.1
CS(=O)(=O)Nc1ccc(C(=O)NCCSCc2ccccc2)cc1	none
Cc1ccc(C(=O)N2CCn3c(C)ccc3C2C)cc1 (stereo not given)	MCL1-BIM inh 42.4, BCLXL inh 43.1
NC(=S)N/N=C/c1ccc(-c2ccc(Cl)c(Cl)c2)o1	none
O=C(NNC(=O)c1ccccc1O)c1ccco1	MEX-5 binding -29.2
c1ccc(-c2nc(-c3ccccn3)nc(-c3ccccn3)n2)nc1	MEX-5 binding -39.5
CC(=O)C1=C(c2ccccc2)N(C(C)=O)n2c(C)nnc2S1	MEX-5 binding -44.6
COc1ccc(C=Nc2cccnc2N)cc1	MCL1-BIM inh 45.4, BCLXL inh 46.0, GLD-1 TGE inh 63.5
CC1(OC(=O)c2cccs2)C(=O)C=C2C=C(C3CC3)OC=C2C1=O (stereo not given)	GLD-1 TGE inh 35.0
COc1ccc(C(=O)CC(=O)c2ccc(F)cc2)cc1	none (no result: IDE cell activ)
CN1C(=O)N(C)c2cccc3cccc1c23	none
C=CCOc1nc2c(c(=O)n(C)c(=O)n2C)n1C	BCLXL inh 36.0
Cc1cccn2c(=O)c3cc(C(=O)NC4CCCC4)n(C)c3nc12	none
COc1ccc(OC)c(N(/C(N)=N/c2nc(C)cc(C)n2)S(=O)(=O)c2ccc(NC(C)=O)cc2)c1	none
N#CC1=C(N)Oc2cc(O)c(Cl)cc2C1c1cccnc1 (stereo not given)	none (no result: IDE cell inh, MCL1-BIM inh, BCLXL inh, GLD-1 TGE inh)
CCOC(=O)c1ccc(CC(=O)c2ccc(O)c(O)c2O)o1	MEX-5 binding -26.9 (no result: IDE cell inh, MCL1-BIM inh, BCLXL inh, GLD-1 TGE inh)
c1ccc(C2=NNC(c3ccccn3)=NN2)nc1	MEX-5 binding -36.3
COc1ccccc1O	none
CC(=O)N=c1c(C#N)cc2c(=O)n3cccc(C)c3nc2n1CCCOC(C)C	MEX-5 binding -26.3 (no result: IDE cell activ)
COc1ccc(OC)c(C2=C/C(=C/c3ccccn3)C(=O)O2)c1	BCLXL inh 31.1, MEX-5 binding -41.8
C=CCn1cccc(C(=O)Nc2ccc(OCC)cc2)c1=O	none
Cc1cc(C)c(S(=O)(=O)Nc2cc(SCC(=O)O)c(O)c3ccccc23)cc1C	MEX-5 binding -56.5 (no result: IDE cell activ)
Cc1cc(C)c(S(=O)(=O)Nc2ccccc2C(=O)OCC(=O)NCc2ccccc2)c(C)c1	none
Cc1[nH]nc(NNC(=O)c2ccccc2)c1[N+](=O)[O-]	MEX-5 binding -83.3 (no result: IDE cell activ)
CC1CCCCN1C(=O)Nc1ccccc1Cl (stereo not given)	none
CC1(OC(=O)c2cccs2)C(=O)C=C2C=C(c3ccsc3)OC=C2C1=O (stereo not given)	MEX-5 binding -26.9 (no result: IDE cell activ)
CC(C)CN(C(=O)C1CCCO1)C1CCS(=O)(=O)C1 (stereo not given)	none
O=C(c1ccc(Cn2c(=S)[nH]c3ccc(Br)cc3c2=O)cc1)N1CCN(C2CCCCC2)CC1	none
CCCCn1nc2cc(C(=O)NCCCCc3ccccc3)ccc2c1OCC	IDE cell activ 20.6
CC(=O)Oc1c(Cl)cc(N(C(C)=O)S(=O)(=O)c2ccccc2)c2ccccc12	none (no result: IDE cell activ)
Cc1ccc(S(=O)(=O)c2c(N)n(Cc3ccco3)c3nc4ccccc4nc23)cc1C	BCLXL inh 31.7
COCCNC(=O)Cn1nc(-c2ccc(Cl)cc2)c2ccccc2c1=O	none
Cn1ncc(N=Cc2c(O)ccc3ccccc23)c1C(=O)Nc1cccc(Cl)c1	MCL1-BIM inh 45.8, BCLXL inh 31.1
CC1=NN(C(N)=S)C(=O)C1N=Nc1ccccc1O (stereo not given)	none
CCCCNC(=O)c1cc2c(=O)n3cccc(C)c3nc2n(Cc2ccncc2)c1=N	MEX-5 binding -40.8
O=C(O)CSc1cc(NS(=O)(=O)c2ccc(Cl)cc2)c2ccccc2c1O	none
